# Source: paper PMC4336329 (PLoS ONE, 2015)
# About 14,000 (4.5%) of roughly 310,000 compounds showed an effect of 50% or more. The effect is printed as a negative number. The list comes from a sample in which strong results are over-represented; it also holds similar structures and randomly drawn compounds.
# Biological target: human ether-à-go-go-related gene (hERG) potassium channel (human, UniProt Q12809)
# Test: primary screen, population patch clamp on CHO cells stably expressing hERG; higher = less effect of the substance
# 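Further: peak tail current of the secondary pulse compared with the same well before compound.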
# Sequence of human ether-à-go-go-related gene (hERG) potassium channel (Q12809 whole entry, looked up): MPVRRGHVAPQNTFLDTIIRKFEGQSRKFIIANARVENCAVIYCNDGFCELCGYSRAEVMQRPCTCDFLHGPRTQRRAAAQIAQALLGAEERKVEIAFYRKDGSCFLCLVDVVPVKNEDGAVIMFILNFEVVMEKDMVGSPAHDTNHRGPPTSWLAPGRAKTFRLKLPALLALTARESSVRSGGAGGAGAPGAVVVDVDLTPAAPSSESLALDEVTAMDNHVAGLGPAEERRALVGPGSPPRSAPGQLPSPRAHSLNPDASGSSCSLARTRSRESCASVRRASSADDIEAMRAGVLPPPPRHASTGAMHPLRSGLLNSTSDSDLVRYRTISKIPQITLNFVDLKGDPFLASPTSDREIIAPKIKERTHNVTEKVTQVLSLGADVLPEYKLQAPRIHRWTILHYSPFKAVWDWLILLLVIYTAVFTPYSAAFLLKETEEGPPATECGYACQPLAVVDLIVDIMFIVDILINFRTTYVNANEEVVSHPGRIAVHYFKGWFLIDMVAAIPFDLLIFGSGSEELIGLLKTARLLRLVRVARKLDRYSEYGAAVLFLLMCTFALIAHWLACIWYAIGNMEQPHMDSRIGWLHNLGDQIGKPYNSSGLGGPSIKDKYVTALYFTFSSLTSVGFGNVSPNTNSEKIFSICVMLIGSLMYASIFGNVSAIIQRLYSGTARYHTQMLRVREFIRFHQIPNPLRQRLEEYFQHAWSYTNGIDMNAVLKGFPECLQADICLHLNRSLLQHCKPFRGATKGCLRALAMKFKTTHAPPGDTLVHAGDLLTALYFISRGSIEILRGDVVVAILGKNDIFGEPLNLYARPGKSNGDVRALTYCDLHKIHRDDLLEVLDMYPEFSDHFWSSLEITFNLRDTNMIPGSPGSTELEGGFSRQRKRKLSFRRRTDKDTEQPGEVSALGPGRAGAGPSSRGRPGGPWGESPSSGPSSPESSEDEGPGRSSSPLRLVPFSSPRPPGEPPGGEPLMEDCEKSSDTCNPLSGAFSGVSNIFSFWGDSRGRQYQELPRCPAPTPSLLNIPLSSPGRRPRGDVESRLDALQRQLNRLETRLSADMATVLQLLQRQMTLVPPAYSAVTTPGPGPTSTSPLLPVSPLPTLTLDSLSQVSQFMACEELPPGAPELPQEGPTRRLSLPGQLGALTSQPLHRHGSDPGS
row,SMILES,"hERG current change (%, negative = inhibition) at 10uM [%]"
1,CC1CN(C)C(C)C/C1=N/Oc1ccccc1[N+](=O)[O-].Cl (stereo not drawn),-26.5
2,Cc1c(NN=C(C#N)C#N)c(=O)n(-c2ccccc2)n1C,13.5
3,CCOC(=O)N1CCN(C(=O)CNC(=O)c2nn(-c3ccc(OC)cc3OC)c(=O)c3ccccc23)CC1,-4.94
4,O=C(CN1C(=O)S/C(=C\c2cccc(Cl)c2)C1=O)NC1C=CS(=O)(=O)C1 (stereo not drawn),18.1
5,Cc1ccc(OCC(=O)N/N=C/c2ccncc2)cc1C,5.75
6,COc1ccc(NC(=O)CN2CCN(c3ccc(C)cc3C)CC2)cc1,-60.7
7,CC1CCCN(CCC(=O)Nc2ccc(F)c(F)c2)C1 (stereo not drawn),-30.1
8,Cc1ccc(C(=O)Nc2ccc(SC(F)F)cc2)s1,24.4
9,NC(=O)c1cc([N+](=O)[O-])cc2c1C=Cc1ccccc1O2,2.92
10,Nc1c(-c2ccccc2)sc2ccc3ccccc3[n+]12.O=S(=O)([O-])c1ccccc1,-58.3
11,CCOC(=O)C1CCCN(C(=O)COc2ccc(N(C)S(=O)(=O)c3ccc(F)cc3)cc2)C1 (stereo not drawn),-66.5
12,Cc1ccc(S(=O)(=O)c2cnc(-c3ccccc3)nc2N2CCN(C)CC2)cc1,-49.1
13,CCOC(=O)c1cc2c(s1)-c1c(C)cccc1OC2,7.36
14,C=CCN(CC=C)CCCOc1ccc(C)cc1OC.O=C(O)C(=O)O,-45.1
15,CCN(CC)CCCn1c2c(c(SCC(=O)Nc3ccc(C)c(F)c3)nc1=O)CCC2,-64.5
16,CC(C)C(=O)NC(c1ccccc1Cl)c1c(O)ccc2ccccc12 (stereo not drawn),7.79
17,COc1ccc(NC(=O)CSc2ncn[nH]2)c([N+](=O)[O-])c1,-4.71
18,COc1cccc(CN2CCN(C(=O)COc3ccc4ccccc4c3)CC2)c1,-38.7
19,COc1cc(/C=N/NC(=O)Cc2ccccc2)cc(OC)c1OC,8.74
20,Cc1cccc(NC(=O)c2ccccc2OCC(=O)N2CCOCC2)c1C,-6.62
21,Cc1ccc(-c2nc(NC(=O)CSc3nnc4scc(-c5ccccc5)n34)ns2)cc1,-1.19

row,SMILES,"hERG current change (%, negative = inhibition) at 10uM [%]"
1,COC(=O)C1=C(C)N(c2cccc(Cl)c2)C(=O)C1,9.01
2,Cc1ccc(-c2cn(CCN)c(-c3ccc(Cl)nc3)n2)cc1,-21.7
3,CN(c1ccc(C(=O)N2CCCCCC2)cc1)S(=O)(=O)c1ccc(Cl)cc1,-63
4,CC(=O)Nc1ccc(C(=O)OCC(=O)NCc2ccccc2)cc1,11.9
5,Cn1c(=O)[nH]c(=O)c2c1nc(CN(Cc1ccccc1)Cc1ccccc1)n2CCN1CCOCC1,-16.6
6,Cn1ncn2c(=O)c3c(nc12)-c1ccccc1CC31CCCC1,1.56
7,CCCCN(CCCC)CCNC(=O)c1cn(CC)c2ccc(S(=O)(=O)N3CCCC3)cc2c1=O,-65.7
8,COCCCNC(=O)c1ccc2nc3ccccc3c(=O)n2c1,14.7
9,O=C(CNC(=S)N(CCCN1CCOCC1)Cc1cccs1)N1CCOCC1,-9.74
10,Oc1ccc(Nc2nnc(-c3ccc(O)cc3)c3ccccc23)cc1,24.3
11,O=C(O)CCC(=O)N1CCN(c2cccc(Cl)c2)CC1,12
12,CCOC(=O)N1CCN(C(=O)C2CCN(Cc3nc(-c4ccccc4C)oc3C)CC2)CC1,-58.3
13,O=S(=O)(Nc1ccc(Cl)cc1)c1ccc2c(c1)CCO2,-3.21
14,CCOC(=O)N1CCN(CC(=O)Nc2cc(OCC)ccc2OCC)CC1.Cl,-68.1
15,O=C(N/N=C/c1ccc([N+](=O)[O-])cc1)c1cccc2cc[nH]c12,12.4
16,CN1CCN(CCCNC(=O)CCN2C(=O)COc3ccccc32)CC1,0.334
17,COc1ccccc1CN1CCC(CNS(=O)(=O)c2cc(-c3cc(C)no3)ccc2OC)CC1,-58.2
18,N/C(Cc1ccc(Cl)cc1Cl)=N\OC(=O)Cc1ccccc1,7.08
19,CCOC(=O)C1(Cc2ccccc2)CCCN(Cc2ccccn2)C1 (stereo not drawn),-20.7
20,COc1ccc(N2C(=O)CC(Nc3cccc(C(C)=O)c3)C2=O)cc1OC (stereo not drawn),7.07
21,CCN(CC(=O)Nc1ccc(NC(C)=O)cc1)C(=O)c1cc(-c2ccccc2)nn1-c1ccccc1,8.43

row,SMILES,"hERG current change (%, negative = inhibition) at 10uM [%]"
1,Cc1cc(C)cc(OCC(=O)O/N=C(\N)Cc2ccc([N+](=O)[O-])cc2)c1,-2.56
2,CN(C)CCCN(Cc1cc2cc3c(cc2[nH]c1=O)OCO3)C(=S)Nc1ccccc1,-36.6
3,CCOC(=O)C1CCN(C(=O)c2cc3c(-c4ccc(OC)c(OC)c4)nn(C)c3s2)CC1,-17
4,CCc1nc2ccc(C(=O)NCCc3ccc(OC)c(OC)c3)cc2nc1CC,-0.0865
5,O=C(NCCS(=O)(=O)N1CCN(c2ccccc2F)CC1)c1ccc(Cl)cc1,-55.5
6,Cc1nc(N2CCN(C(=O)c3ccco3)CC2)c2c3c(sc2n1)CCCC3,-64.1
7,Cc1ccc(NC(=S)N(CCCN2CCOCC2)Cc2cccs2)c(C)c1,-11.7
8,COc1cccc(-c2cc(C(=O)NC3CC3)c3ccccc3n2)c1,-51.2
9,C(#CCN1CCOCC1)COCC#Cc1ccccc1.Cl,-2.16
10,COC(=O)CS(=O)(=O)c1cc(Br)cc2c1N(C(C)=O)CC2,5.36
11,C#CCN1CCN(c2cccc(C(F)(F)F)c2)CC1,8.78
12,COCCC(=O)N1CCC(n2nccc2NC(=O)c2ccccc2C)CC1,12.6
13,COc1ccc(NC(=O)CN2CCN(CC(=O)Nc3ccc(OC)c(OC)c3)CC2)cc1,-74.6
14,CCc1nc2ccccc2n1CCC(=O)O.Cl,-5.88
15,C=C(C)Cn1c(N(CCO)Cc2ccccc2)nc2c1c(=O)[nH]c(=O)n2C,-2.53
16,Cc1ccc(C)c(OCCCN2CCc3ccccc3C2)c1.Cl,-49.4
17,O=C(N1CCOCC1)N1CCC(n2nnc3cc(F)ccc32)CC1,-7.65
18,O=C(c1cc2ccccc2oc1=O)N(Cc1ccco1)CC1CCCO1 (stereo not drawn),6.96
19,O=C(CSc1nnc2scc(-c3ccccc3)n12)Nc1nsc(-c2ccccc2)n1,-40.1
20,C/C(=N/NC(=O)c1ccco1)c1cccc(NC(=O)c2ccc(C)o2)c1,-45.4
21,Cn1c(CCN2CCCCC2)nc2cc(NS(=O)(=O)c3ccc(Cl)cc3)ccc21,-73.8

row,SMILES,"hERG current change (%, negative = inhibition) at 10uM [%]"
1,Cc1cc(C)cc(CC2CC(=O)N(c3cc(C)on3)C2=O)c1 (stereo not drawn),0.808
2,CCN(CC)CCN(C(=O)c1ccccc1OC)c1nc2ccc(F)cc2s1.Cl,-68.3
3,CCOC(=O)CNC(=O)CSc1nc2cccnc2n1CC,-7.04
4,CCc1ccc(-c2cc(C)no2)cc1S(=O)(=O)NCc1ccccc1OC,-15.8
5,COc1ccc(OCc2nc3c4c(ncn3n2)-c2ccccc2CC42CCCC2)cc1,6.66
6,COc1ccc(N(CC(=O)NC2CCCC2)S(=O)(=O)c2c(C)[nH]c(=O)[nH]c2=O)cc1,10.2
7,Cl.O=C(O)CCNc1nc(-c2ccccc2)nc2ccccc12,2.17
8,O=C(Cn1c(=O)[nH]c2ccccc2c1=O)N1CCN(c2cccc(Cl)c2)CC1,15.7
9,Cc1ccc(N2C(=O)C(NC(=O)c3ccccc3)(C(F)(F)F)C3=C2CC(C)(C)CC3=O)cc1 (stereo not drawn),7.2
10,Clc1cccc(C[n+]2cc(-c3ccccc3)n3c2CCC3)c1.[Br-],-25.7
11,CCOC(=O)CNC(=O)c1ccc(Br)s1,-9.48
12,Cc1ccc(Cl)cc1NC(=S)N(CCCN1CCOCC1)Cc1ccccn1,-34.3
13,CN(C)c1ccc(/C=C/c2cc[n+](C)cc2)cc1.[I-],2.73
14,Cc1cc(OCC(=O)NCC(O)c2ccccc2)c2c3c(c(=O)oc2c1)CCC3 (stereo not drawn),16.1
15,CCCCNC(=O)c1cn(CC)c2ccc(S(=O)(=O)N3CCCC3)cc2c1=O,-38.1
16,CC(C)OCC(O)CN1CCN(C(c2ccccc2)c2ccccc2)CC1.Cl (stereo not drawn),-58.1
17,COCCCn1c(SCC(=O)NNC(=O)c2cccc(O)c2)nnc1-c1ccncc1,5.74
18,CC1SCC(NC(=O)c2ccc(Cl)cc2)CS1 (stereo not drawn),-0.992
